Screening data: PubChem, National Center for Advancing Translational Sciences (NCATS)
ATXN2 expr inh: inhibitors of ATXN2 expression | HEK-293 ATXN2-luciferase reporter, luminescence, 24 h | Potency, µM (top dose mostly 57 µM), usual class: inhibitors | 360,000 tested, 0.72% active; also: nearly all actives have a fitted effect of over 55% in size
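ATXN2-luciferase reporter cells (luciferase flanked by upstream and downstream ATXN2 gene portions) were treated 24 h at 37 °C with compounds at up to 57 uM. SteadyGlo luminescence gave expression; GF-AFC fluorescence gave viability.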
TGFb inhibitor: TGF-b pathway inhibition. HepG2 CAGA-GFP TGF-b/SMAD3 reporter, GFP fluorescence, 18 h; TGF-beta stimulated, 500 pg/mL final. Potency, µM (doses to about 46.1 µM), most hits filed as inhibitors. 410,000 tested, 1.2% active. AID 588855; also: nearly all actives have a fitted effect of over 65% in size
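Inhibition was scored as loss of TGF-beta-induced (500 pg/mL final, 18 hours, 37 degrees C) GFP in HEPG2 cells carrying a CAGA-GFP reporter, in DMEM with 1% FBS. Well GFP was summed per cell; Activity was normalised to unstimulated and stimulated DMSO wells, then concentration-response fitting.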
HepG2 tox: kills HepG2 cells in TGF-b inhibitor counter-screen; Potency, µM (top dose mostly 46.1 µM), actives largely listed as cytotoxic; HepG2 CAGA-GFP viability, ATP luminescence, 18 h; 410,000 tested, 0.76% active
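CellTiter-Glo luminescence gave cytotoxicity after 18 hours at 37 degrees C. The cells were HepG2 CAGA-GFP in 1% FBS DMEM, stimulated with 500 pg/mL TGF-beta after compound addition. %Activity was normalised to no-cell wells (complete cell-killing) and DMSO (no toxicity), and curves were fitted and classified.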
KB-V1 MDR tox: KB-V1 MDR subline cytotoxicity | KB-V1 MDR cells viability, CellTiter-Glo, 72 h | Potency, µM (highest dose often 46.1 µM), most hits filed as cytotoxic | 400,000 tested, 3.4% active | AID 1347076; also: nearly all actives have a fitted effect of over 60% in size
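qHTS viability screen in drug-selected KB-V1 MDR cells: 72 h compound treatment at 37 degrees C, ATP luminescence end point.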
KB-3-1 cytotox: kills parental KB-3-1 adenocarcinoma cells; Potency, µM (titrated, usually from 46.1 µM), hits mostly cytotoxic; KB-3-1 viability, CellTiter-Glo ATP luminescence, 72 h; 400,000 tested, 1.4% active; also: nearly all actives have a fitted effect of over 60% in size
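Parental KB-3-1 viability, qHTS format: 72 h compound exposure, 37 °C; CellTiter-Glo; media-only wells and DMSO plates as controls; concentration-effect fits on corrected data.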
ATXN viability: viability counter-screen for ATXN expression inhibitors; 400,000 tested, 0.49% active; S2 cells (HEK-293 line with an ATXN2-luciferase reporter) viability, CellTiter-Fluor protease fluorescence, 24 h; Potency, µM (series often up to 56.7 µM), actives largely listed as cytotoxic; AID 651635; also: nearly all actives have a fitted effect of over 40% in size
Each line names hits and unclear results; the compound was inactive in the other large screens; ! = not active in a repeat. An excerpt weighted towards active compounds, which were near 5.9% of everything screened. Calls follow the shape of the dose curve; as a rule, active = well fitted curve in the direction sought with a large enough effect; inconclusive = small, poorly fitted or top-dose-only effect, or another doubt; inactive = no such curve, though single readings can be large; an effect the other way counts as inactive or inconclusive.

O=C(/C=C/c1cccnc1)Nc1cccc([S+](=O)([O-])Nc2ccccc2F)c1	none (no result: ATXN2 expr inh, TGFb inhibitor, HepG2 tox, ATXN viability)
C[C@@H]1C[C@H]2C3C[C@H](F)C4=CC(=O)C=CC4(C)[C@@]3(F)[C@@H](O)CC2(C)[C@@]1(O)C(=O)COC(=O)C(C)(C)C (stereo not given in full)	none (no result: ATXN2 expr inh, TGFb inhibitor, HepG2 tox, KB-V1 MDR tox, KB-3-1 cytotox)
O=C1C=CC(=O)N1c1ccccc1N1C(=O)C=CC1=O	ATXN2 expr inh inconclusive, TGFb inhibitor inconclusive, KB-V1 MDR tox 26µM, KB-3-1 cytotox inconclusive, ATXN viability 35µM
O=C(CCSc1nc(-c2ccc3c(c2)OCO3)cc(C(F)(F)F)n1)NCc1ccccc1	none
COc1ccc(/C=C2\CN(Cc3ccccc3)C/C(=C\c3ccc(OC)cc3)C2=O)cc1	ATXN2 expr inh inconclusive, TGFb inhibitor 11.2µM, KB-V1 MDR tox inconclusive, KB-3-1 cytotox inconclusive, ATXN viability inconclusive
Cc1cccc(N2CCN(C(=O)Cn3c(=O)c4cccn4c4ccc(F)cc43)CC2)c1C	none (no result: ATXN2 expr inh, KB-V1 MDR tox, KB-3-1 cytotox, ATXN viability)
CCCCN(C)C(=O)C1CCCN(c2ncnc3onc(C)c23)C1 (stereo not given)	KB-3-1 cytotox inconclusive
O=C1O[C@@H]2[C@@H](O)[C@H](O)O[C@@H]2[C@H]1O	none (no result: ATXN2 expr inh, TGFb inhibitor, HepG2 tox, KB-V1 MDR tox, KB-3-1 cytotox)
CCC(C)Sc1cccc(-c2nc3ccc(C)cn3c2NCc2ccccc2)c1 (stereo not given)	ATXN2 expr inh inconclusive, TGFb inhibitor 10µM, HepG2 tox 11µM, KB-V1 MDR tox 18µM!, KB-3-1 cytotox inconclusive, ATXN viability inconclusive
COc1cc(OC)cc(-c2cc3nc(C)c(CCC(=O)Nc4ccc(F)c(Cl)c4)c(C)n3n2)c1	none (no result: ATXN2 expr inh, KB-V1 MDR tox, KB-3-1 cytotox, ATXN viability)
CC(=O)N1CCN(c2csc3ccc(Br)cc3c2=O)CC1	TGFb inhibitor inconclusive, KB-V1 MDR tox inconclusive, ATXN viability inconclusive
Cc1ccc(S(=O)(=O)N(C)C)cc1NC(=S)NC(C)CCCC(C)C (stereo not given)	TGFb inhibitor 17.8µM, KB-V1 MDR tox inconclusive, KB-3-1 cytotox inconclusive
COc1ccc(CCNC(=O)c2cc(-c3ccco3)on2)cc1OC	KB-V1 MDR tox 18µM, KB-3-1 cytotox 9.2µM
CCCN(CCC)CCNC(=O)c1cc(-c2ccc(Br)s2)nc2ccccc12	ATXN viability 31.6µM
CCCCNc1c(-c2ccc(SC(C)CC)c(OC)c2)nc2ccc(C)cn12 (stereo not given)	ATXN2 expr inh inconclusive, TGFb inhibitor inconclusive, HepG2 tox 20µM, KB-V1 MDR tox inconclusive, KB-3-1 cytotox inconclusive, ATXN viability inconclusive
CC1CC(C(F)F)n2nc(C(=O)Nc3sc4c(c3C#N)CCC(C(C)(C)C)C4)nc2N1 (stereo not given)	ATXN2 expr inh inconclusive, KB-V1 MDR tox inconclusive, KB-3-1 cytotox 16µM, ATXN viability inconclusive
CC1CN(C(=O)N2CCC(C(=O)NC3CCCCCC3)CC2)c2cc(Cl)ccc2O1 (stereo not given)	TGFb inhibitor inconclusive (no result: ATXN2 expr inh, ATXN viability)
Cc1ccc(S(=O)(=O)CCC(=O)N2CCc3ccccc32)cc1	TGFb inhibitor inconclusive, KB-V1 MDR tox 21µM
COc1ccc(-c2cc3nc(C)cc(N)n3n2)cc1	HepG2 tox 10µM, KB-V1 MDR tox inconclusive, KB-3-1 cytotox inconclusive, ATXN viability inconclusive
COc1ccc(-c2[nH]c3ccccc3c2SCCNC(=O)c2ccccc2)cc1	ATXN2 expr inh inconclusive, TGFb inhibitor inconclusive, KB-3-1 cytotox 21µM, ATXN viability inconclusive
O=C(c1ccccc1)c1ccc(Cn2cc(-c3ccccc3)nn2)cc1	TGFb inhibitor inconclusive, KB-V1 MDR tox 0.65µM!, KB-3-1 cytotox inconclusive, ATXN viability inconclusive
CCC1=NN(C(=O)c2ccc(Br)cc2)C(O)(c2ccc(C)cc2)C1 (stereo not given)	TGFb inhibitor inconclusive
COc1cc(-c2cnc3ccccc3c2)cc2c1OCCN(S(=O)(=O)C[C@]13CC[C@H](CC1=O)C3(C)C)C2	none (no result: ATXN2 expr inh, TGFb inhibitor, HepG2 tox, KB-V1 MDR tox, KB-3-1 cytotox)
CC(=O)c1ccc(Nc2cc(C)nc3nc(Cc4ccc(Cl)cc4)nn23)cc1	none
C[C@@H]1CN([C@H](C)CO)C(=O)c2c(c3ccccc3n2C)-c2ccccc2CO[C@H]1CN(C)Cc1ccc(Oc2ccccc2)cc1	ATXN2 expr inh inconclusive, TGFb inhibitor 16µM, KB-V1 MDR tox inconclusive, KB-3-1 cytotox inconclusive, ATXN viability inconclusive
Cc1c2ccccc2nc2c(F)c(NCCO)c(F)c(F)c12	KB-V1 MDR tox inconclusive
CC(=O)c1c(C)nn(CC(O)COc2ccc3ccccc3c2)c1C (stereo not given)	KB-V1 MDR tox 7.31µM
CCN(CC)CCCNC(=O)c1c(C)oc2ncn(CC(C)C)c(=O)c12	none
N#Cc1cc2ccccc2nc1SCC(=O)Nc1ccc(S(=O)(=O)N2CCCC2)cc1	KB-V1 MDR tox 4.1µM
Cc1ccc(Cl)cc1NC(=O)CN1C(=O)NC2(CCCCCC2)C1=O	KB-V1 MDR tox 21µM, ATXN viability inconclusive
O=C(Oc1cccc2ccccc12)c1ccccc1	none
COc1ccc(C(=O)Nc2cccc(C(=O)N/N=C/c3ccc(OC)cc3OC)c2)cc1	ATXN2 expr inh 11.2µM
CCOC(=O)c1cnn(-c2nc(OC)cc(OC)n2)c1C(F)(F)F	KB-V1 MDR tox inconclusive
COc1ccc(C(=O)N(Cc2ccco2)Cc2cccs2)c(O)c1	none
ClC(=C\c1ccccc1)/C=N/N1CCN(c2ccccn2)CC1	KB-V1 MDR tox 18µM
CCOC(=O)c1ccc(NC(=O)CN2c3ccccc3S(=O)(=O)c3ccccc32)cc1	ATXN2 expr inh inconclusive, TGFb inhibitor 11.2µM, ATXN viability inconclusive
COCCNC(=O)C1(C)CCCN(C(=O)c2ccc(N(C)C)cc2)C1 (stereo not given)	none
CC(C)c1ccc(CNc2nc(-c3ccco3)nn2S(=O)(=O)c2ccc3ccccc3c2)cc1	none (no result: ATXN2 expr inh, KB-V1 MDR tox, KB-3-1 cytotox, ATXN viability)
COC(=O)c1c(NC(NC(=O)C(C)C)C(Cl)(Cl)Cl)sc2c1CCC2 (stereo not given)	TGFb inhibitor inconclusive
Cc1nn(CCC(=O)N2CCN(c3ccccc3)CC2)c(C)c1S(=O)(=O)N1CCCC1	none
Cc1ccc(Cl)cc1-n1ncc2c(NCCc3ccccc3)ncnc21	ATXN2 expr inh inconclusive, TGFb inhibitor inconclusive, ATXN viability inconclusive
O=C(NC(=S)Nc1cccc([N+](=O)[O-])c1)C1CCCC1	none
COc1ccc(N2CC(C(=O)N/N=C/c3ccc(C)cc3)CC2=O)cc1 (stereo not given)	ATXN2 expr inh inconclusive, KB-V1 MDR tox 1.5µM, KB-3-1 cytotox 1.8µM, ATXN viability inconclusive
CCCc1cc2c(=O)c(-c3ccc4c(c3)OCCO4)coc2cc1OS(C)(=O)=O	KB-V1 MDR tox 10µM, KB-3-1 cytotox inconclusive
O=C(NCc1ccc(N2CCCC2=O)cc1)c1cnccn1	ATXN viability inconclusive
COc1ccc(C2=Nn3c(nnc3-c3ccccc3Cl)SC2)cc1OCC1CC1	ATXN2 expr inh inconclusive, TGFb inhibitor 10µM, KB-V1 MDR tox inconclusive, KB-3-1 cytotox 2.9µM, ATXN viability inconclusive
Cc1ccc2occ(CC(=O)Nc3c(C(=O)Nc4ccc(Cl)cc4)oc4ccccc34)c2c1	none
CCc1ccc(NC(=O)CN(c2ccc(Cl)cc2)S(=O)(=O)c2ccsc2C(=O)OC)cc1	TGFb inhibitor 7.1µM, KB-V1 MDR tox inconclusive, KB-3-1 cytotox inconclusive
COc1cccc(/C=N/NC(=S)NC2CC3CC2C2C=CCC32)c1O (stereo not given)	none
N#Cc1ccc(C(=O)N(Cc2ccco2)Cc2cccs2)cc1	none (no result: ATXN2 expr inh, ATXN viability)
O=C(Nc1ccc2c(c1)OCO2)c1ccc2sc([C@@H]3O[C@H](CO)[C@H](O)[C@H](O)[C@H]3O)nc2c1	none
CCOC(=O)c1c(NC(=O)CN2C(=O)NC3(CCCCC3)C2=O)sc(C)c1-c1ccc(C)cc1	TGFb inhibitor inconclusive, KB-V1 MDR tox 21µM, KB-3-1 cytotox inconclusive
COc1ccc(Cn2nnnc2CN(Cc2cc3cc(C)ccc3[nH]c2=O)C2CCCC2)cc1	KB-V1 MDR tox 16.4µM
